High-throughput results as filed in PubChem.
Hits are enriched below; roughly 12% of the tested compounds scored in any of these assays.
SARS PLP yeast: qHTS of Yeast-based Assay for SARS-CoV PLP; S. cerevisiae expressing SARS-CoV PLpro, growth rescue; Potency, µM (titrated, usually from 32.9 µM), for the others: at the highest dose activity, positive = growth rescue, usual class: activators; hit rate 0.19% among 330,000; AID 485353, 2010; calls by dose curve; further: 0% is about no effect; nearly all actives have a fitted effect of over 55% in size
Pf growth 48h: Primary qHTS for delayed death inhibitors of the malarial parasite plastid, 48 hour incubation. P. falciparum luciferase growth in erythrocytes, 48 h. Potency, µM (titrated, usually from 28.7 µM), without a hit: at the top dose activity change, negative = inhibition, usual class: inhibitors. hit rate 5.9% among 310,000. AID 504832, 2011; further: on the % scale 0 is the no-effect control and ±100 the full control effect
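Read-out is firefly luciferase luminescence from an integrated reporter in P. falciparum, so falling signal marks reduced parasite growth. Infected erythrocytes were at 2% hematocrit and 0.1% parasitemia (final) in Albumax-supplemented RPMI 1640.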
HCV inh: qHTS Assay for Inhibitors of Hepatitis C Virus (HCV); Huh7.5.1 HCVcc-Cre infection, luciferase reporter, 44 h; Potency, µM (series often up to 41.8 µM), for inactives: at the top dose activity change, negative = inhibition, hits mostly inhibitors; hit rate 3.4% among 340,000; AID 651820, 2012; further: on the % scale 0 is the no-effect control and ±100 the full control effect
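A cell-based infection assay in which seeded cells (1,000 per well) receive test compound after 4 h, are inoculated with HCVcc-Cre at approximately 0.5 moi, and are incubated 44 h before luminescence detection.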
NS1 function inh: qHTS Assay for Inhibitors of Influenza NS1 Protein Function | Potency, µM (doses to about 46.1 µM), for inactives: top-dose activity, positive = more growth | hit rate 0.4% among 270,000; calls by dose curve; further: actives are rising curves; nearly all actives have a fitted effect of over 50% in size
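A cell-based growth assay was used: compounds that relieve NS1-induced slow growth of budding yeast raise OD600. Assay medium was yeast nitrogen base with ammonium sulphate and -URA supplement, pH 6.0, with 2% galactose.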
AMA1 RON2 block: qHTS for Inhibitors of AMA1-RON; Towards Development of Antimalarial Drug Lead: Primary Screen; hit rate 0.2% among 360,000; AID 720542, 2013; Potency, µM (doses to about 58.2 µM), for the others: at the highest dose activity change, negative = inhibition, hits mostly inhibitors; AlphaScreen AMA1-biotinylated RON2 peptide binding; Plasmodium falciparum AMA1 (3D7) - RON2 peptide interaction;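 further: 0% = vehicle wells and -100% = peptide control; nearly all actives have a fitted effect of over 45% in size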
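AMA1 (3D7) with his tag at 25 nM final met compounds first, then biotinylated RON2 peptide at 25 nM; detection used donor plus acceptor beads, 10 µg/mL apiece, read by AlphaScreen after 30 min at room temperature.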
Pf growth 96h: Primary qHTS for delayed death inhibitors of the malarial parasite plastid, 96 hour incubation; hit rate 6.9% among 320,000; P. falciparum luciferase reporter growth, 96 h; Potency, µM (doses to about 28.7 µM), without a hit: at the top dose activity change, negative = inhibition, usual class: inhibitors; AID 504834, 2011; further: on the % scale 0 is the no-effect control and ±100 the full control effect
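Infected RBCs, 2% Hct / 0.05% parasitemia final; luciferase-reporter P. falciparum; cpd 96 h, 37 C, 5% CO2; luciferase detection reagent; luminescence.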
The depositor's hits bear a star; ? = inconclusive; . = no result given; [ ] = another dose, or the depositor's remark. Unless noted, the call rests on the fitted dose curve; in most records, active means well fitted curve in the direction sought with a large enough effect; inconclusive means small, poorly fitted or top-dose-only effect, or another doubt; inactive means no such curve, though single readings can be large; an effect the other way counts as inactive or inconclusive. Potency means the concentration at half of the fitted maximal effect.

SMILES	SARS PLP yeast	Pf growth 48h	HCV inh	NS1 function inh	AMA1 RON2 block	Pf growth 96h
C[C@H](CO)N1C[C@H](C)[C@@H](CN(C)C(=O)Nc2ccc3c(c2)OCO3)Oc2c(NS(=O)(=O)c3ccc(F)cc3)cccc2C1=O	3.0%	.	-5.9%	.	6.5%	.
O=C(c1cccnc1)N1CCN(S(=O)(=O)c2ccc(Cl)cc2)CC1	14.7%	-20.9%	-1.3%	1.1%	-11.5%	4.15µM*
Cc1cccc(NC(=O)CSc2nnc(NC(=O)CN3CCCCC3)s2)c1	0.3%	10.2%	1.6%	-0.7%	.	-8.5%
CCCC1=Nc2cc(C(=O)N3CCN(c4ccccn4)CC3)ccc2Sc2ccc(C)cc21	-5.9%	9.28µM*	11.2µM*	-0.2%	-29.4%	?
CCC(O)CNc1nc(-n2nc(C)cc2C)nc2sc3c(c12)CCCC3 (configuration not stated)	0.9%	.	.	-10.4%	.	.
Nc1nc2c(c(=O)[nH]1)CN(CCCN1CCOCC1)CN2	.	.	.	8.0%	.	.
COc1cc(C(=O)NCCC(=O)NCc2cccs2)cc(OC)c1OC	.	.	.	.	7.7%	.
O=C1NC[C@@H](CCCCN2C[C@H](Cc3ccc(O)cc3)N(CCc3ccccc3)C(=O)C2=O)N(CCc2ccc(O)cc2)C1=O	.	.	.	.	-2.9%	.
COc1ccc(C(=O)/C=C/c2ccc(OC)c(Cn3nnc4ccccc43)c2)cc1	21.1%	?	-24.7%	19.0%	-16.8%	0.104µM*
CC1CCCCN1CCNC(=O)c1ccc2c(c1)N(Cc1ccccc1)C(=O)c1ccccc1S2(=O)=O (configuration not stated)	0.5%	5.22µM*	?	-17.6%	10.0%	?
CC(C)(C)S(=O)N1Cc2cc(C(=O)Nc3ccc(-c4ccccc4)cc3)nc(-c3cccc(-c4cc5ccccc5o4)c3)c2[C@@H]1CCO (some centres not stated)	.	.	.	.	5.5%	.
O=S(=O)(O)c1ccc(O)cc1	.	10.4%	.	.	.	5.7%
COc1ccc(-c2cc(-c3nnc(COC(=O)CC4CC5CCC4C5)o3)c3ccccc3n2)cc1OC (configuration not stated)	-14.4%	9.28µM*	-17.2%	10.4%	156.8%	0.0%
Cc1cc(C)nc(SCCn2c(N3CC(C)OC(C)C3)nc3c2c(=O)n(C)c(=O)n3C)n1 (configuration not stated)	-5.9%	-6.1%	14.0%	.	-6.2%	20.3%
O=C(CCNC(=O)c1ccco1)Nc1ccc(OC(F)(F)F)cc1	-0.4%	?	10.3%	0.2%	10.4%	-20.5%
CC1CC(C)CN(CCCNC(=O)c2ccc3c(c2)NC(=O)CS3)C1 (configuration not stated)	24.9%	16.3%	-16.6%	-14.4%	-11.2%	-23.4%
Cc1cc2oc(C(=O)Nc3ccc(S(=O)(=O)Nc4nccs4)cc3)cc(=O)c2cc1Cl	?	16.8%	6.3%	-4.2%	-6.6%	13.1µM*
CNC(=O)CS(=O)CC(=O)Nc1cc(OCCOC)c(Cl)cc1Cl (configuration not stated)	1.7%	-2.8%	10.4%	2.1%	-7.6%	26.4%
Cc1ccc(NC(=O)/C(=C\c2cccs2)NC(=O)c2ccccc2)cc1	1.0%	?	2.9%	22.0%	0.2%	7.38µM*
COC(=O)c1ccccc1NC(=O)c1noc2c1CCC2	1.4%	3.29µM*	?	-2.2%	-15.8%	1.04µM*
Cc1ccc(S(=O)(=O)N2CCOCC2)cc1C(=O)NNC(=O)c1ccoc1C	-1.2%	31.2%	10.5%	.	18.7%	0.3%
O=C(O)[C@H]1[O][Sb][O][C@@H](C(=O)O)C1O (some centres not stated)	.	.	.	-12.9%	.	.
Cc1nn(CCc2nn[nH]n2)c2nc(-c3ccc(C4CCCCC4)cc3)cc(C(F)(F)F)c12	-0.7%	5.22µM*	?	.	43.4%	?
CCOC(=O)c1cc(C(=O)NNC(=O)c2cccc([N+](=O)[O-])c2)c(C)nc1C	2.1%	-29.3%	?	.	33.7%	19.5%
CCOC(=O)C1(CC2CCCCO2)CCN(Cc2nccn2-c2ccc(OC)cc2)CC1 (configuration not stated)	1.6%	10.4µM*	5.3%	3.7%	5.7%	-11.0%
SMILES	SARS PLP yeast	Pf growth 48h	HCV inh	NS1 function inh	AMA1 RON2 block	Pf growth 96h
CCN(CC(=O)NCc1ccco1)S(=O)(=O)c1ccc(OC)cc1	8.3%	?	-3.8%	.	-1.7%	-2.6%
Nc1c2c(nc3sc4c(c13)CCCC4)CCCCC2	-1.8%	82.6%	?	-6.0%	-5.4%	0.828µM*
CC(C)(C)c1ccc(C(=O)NC(=S)NCC2CCCO2)cc1 (configuration not stated)	12.6µM*	?	2.3%	-1.4%	11.2%	-15.6%
COc1ccc(-c2nc3scc(-c4ccc(OC)c(OC)c4)c3c(=O)o2)cc1	11.3%	19.0%	?	2.6%	-5.9%	31.3%
Cc1ccc(-c2csc(N=C(N)N)n2)cc1	-1.0%	?	-26.5%	-4.8%	-7.6%	-44.6%
COc1ccc(C(=O)/C(C#N)=N/Nc2cccc([N+](=O)[O-])c2)cc1	-3.6%	-17.9%	11.2µM*	1.6%	-15.4%	-10.3%
C/C(=N\NC(=O)c1ccc(OC2CCCC2)cc1)c1ccc(O)cc1	?	?	-28.5%	25.8%	-5.9%	13.1µM*
Cc1cccc2c(SCC(N)=O)nc(-c3ccccc3)nc12	-4.2%	10.0%	7.08µM*	-8.4%	-0.1%	167.2%
CC(C)Cn1c(N)c(C(=O)CSc2nnc(-c3ccco3)n2C)c(=O)n(C)c1=O	-0.3%	5.22µM*	15.7%	.	45.9%	1.31µM*
COc1ccc(NC(=O)c2cccn(CC=C(C)C)c2=O)cc1	-0.9%	169.2%	?	.	55.5%	39.5%
Cc1cc(CN(C)Cc2ccc(OCC(O)CN(C)Cc3ccccc3)cc2)on1 (configuration not stated)	21.0%	-15.2%	-11.1%	-4.2%	-6.8%	?
Cc1ccccc1-c1cc(C(=O)Nc2nc3c(s2)CCCC3)c2ccccc2n1	-11.1%	?	?	27.2%	-14.7%	?
CCn1cc(C(=O)NCCCN(C)c2ccccc2)c(=O)c2cc(S(=O)(=O)N(C)C)ccc21	6.0%	?	16.5%	-20.8%	-8.7%	14.7µM*
